# Results as given in PubChem BioAssay.
# Unmarked numbers belong to inactive results. Some of the results follow. Activity calls are given as the source filed them.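 The calls were made as follows, unless noted: active = mean inhibition above about 50% in the one-dose retest (limit read from the data); inactive = the rest.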
# Assays:
# [1] = PMA/ionomycin-induced NF-kB reporter inhibitors, Jurkat retest, confirmation, T-cell NF-kB inhibitor project, cell-based, luminescence, single concentration (AID 435020;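 active = inhibition reaching about 45% at 4 µM in either replicate, limit read from the data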;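 also: plate controls were PMA/ionomycin stimulated DMSO wells for no effect and unstimulated DMSO wells for full effect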); details: Jurkat NF-kB luciferase, 16 h, at 4 µM, hits give high values
# [2] = target: Sentrin-specific protease 8 (Homo sapiens) (UniProt Q96LD8); experiment: SENP8 protease inhibitors, retest, confirmation, biochemical, luminescence, single concentration (AID 488912;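 active = mean inhibition across replicates above about 50%, limit read from the data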); details: Recombinant SENP8, Z-RLRGG-aminoluciferin luminescence, 60 min; at 12.5 µM; hits give high values
# Sentrin-specific protease 8 (Homo sapiens), sequence (Q96LD8 whole entry, looked up): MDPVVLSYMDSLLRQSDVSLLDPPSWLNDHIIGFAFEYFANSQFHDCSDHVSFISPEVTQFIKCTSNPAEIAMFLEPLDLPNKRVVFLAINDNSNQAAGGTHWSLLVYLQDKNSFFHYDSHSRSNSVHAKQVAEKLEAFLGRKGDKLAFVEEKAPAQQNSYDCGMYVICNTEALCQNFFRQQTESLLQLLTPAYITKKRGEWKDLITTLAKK
# [3] = target: Sentrin-specific protease 6 (Homo sapiens) (UniProt Q9GZR1); experiment: SENP6 protease inhibitors, confirmation, biochemical, luminescence, single concentration (AID 488915); details: recombinant SENP6, Z-RLRGG-aminoluciferin luminescence; at 12.5 µM; hits give high values
# Sentrin-specific protease 6 (Homo sapiens), sequence (Q9GZR1 628-1112 limits assumed): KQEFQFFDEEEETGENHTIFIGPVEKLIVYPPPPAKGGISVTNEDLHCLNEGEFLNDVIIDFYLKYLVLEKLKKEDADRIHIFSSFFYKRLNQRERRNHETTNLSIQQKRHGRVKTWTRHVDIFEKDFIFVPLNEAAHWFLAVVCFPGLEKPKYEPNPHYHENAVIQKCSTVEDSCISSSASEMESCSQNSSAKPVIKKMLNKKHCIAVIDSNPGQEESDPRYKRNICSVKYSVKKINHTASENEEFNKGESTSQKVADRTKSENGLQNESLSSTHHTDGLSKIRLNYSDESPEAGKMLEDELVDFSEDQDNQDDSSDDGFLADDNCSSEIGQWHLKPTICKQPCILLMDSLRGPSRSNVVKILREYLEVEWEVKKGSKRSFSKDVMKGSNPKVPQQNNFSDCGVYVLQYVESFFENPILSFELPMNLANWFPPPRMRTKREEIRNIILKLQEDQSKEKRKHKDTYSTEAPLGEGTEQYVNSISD
# [4] = target: Sentrin-specific protease 7 (Homo sapiens) (UniProt Q9BQF6); experiment: SENP7 protease inhibitors, retest, confirmation, biochemical, luminescence, single concentration (AID 488917); details: recombinant SENP7, Z-RLRGG-aminoluciferin luminescence, 40 min; at 12.5 µM; hits give high values
# Sentrin-specific protease 7 (Homo sapiens), sequence (Q9BQF6 706-1050 limits assumed): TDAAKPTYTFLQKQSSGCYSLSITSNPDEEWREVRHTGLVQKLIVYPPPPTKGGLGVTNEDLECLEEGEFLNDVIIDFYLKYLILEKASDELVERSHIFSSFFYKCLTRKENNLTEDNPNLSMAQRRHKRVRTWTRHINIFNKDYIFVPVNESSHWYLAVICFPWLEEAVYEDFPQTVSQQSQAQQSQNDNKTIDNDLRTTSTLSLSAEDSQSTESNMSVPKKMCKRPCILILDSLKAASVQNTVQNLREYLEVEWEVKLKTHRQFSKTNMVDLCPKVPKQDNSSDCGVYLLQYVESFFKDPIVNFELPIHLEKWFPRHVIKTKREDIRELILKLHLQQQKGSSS
# Caspase-3 (Homo sapiens) = Caspase-3 (Homo sapiens) (UniProt P42574); experiment: caspase-3 protease inhibitors, confirmation, selectivity assay for SENP inhibitor project, biochemical, single concentration (AID 488918;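 active = mean inhibition above about 50%, limit read from the data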;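 also: plate controls were enzyme with DMSO for no effect and wells without caspase-3 for full effect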); details: purified caspase-3, Z-DEVD-aminoluciferin luminescence, 60 min; at 12.5 µM; hits give high values
# Caspase-3 (Homo sapiens), sequence (P42574 28-227 limits assumed): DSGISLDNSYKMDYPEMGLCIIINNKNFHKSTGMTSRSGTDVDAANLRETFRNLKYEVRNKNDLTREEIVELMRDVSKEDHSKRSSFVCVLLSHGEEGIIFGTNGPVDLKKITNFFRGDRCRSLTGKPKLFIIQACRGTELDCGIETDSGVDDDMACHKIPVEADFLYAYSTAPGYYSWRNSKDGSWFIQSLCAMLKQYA
# [5] = luciferase luminescence interference by compounds, confirmation, artefact control for SENP inhibitor project, biochemical, single concentration, SENP8 reaction pre-completed (AID 488919;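 active = mean inhibition above about 50% when retested at one dose, limit read from the data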;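 also: plate controls were DMSO wells with completed reaction for no effect and substrate without enzyme for full effect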); details: Pre-incubated SENP8/Z-RLRGG-aminoluciferin, at 12.5 µM, hits give high values
# [6] = activators of apoptotic CHOP UPR arm, confirmation, cell-based, CHO-CHOP luciferase reporter, single concentration (AID 463112; in the data active = activation above about 33%;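 also: 0% = DMSO wells and 100% = tunicamycin 10 µg/mL wells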); details: CHO-CHOP cells, CHOP-luciferase reporter luminescence; at 10 µM; hits give high values; percent of tunicamycin response, DMSO as zero
# [7] = inhibition of Brca1/Bard1 split-luciferase complementation, confirmation, counter-screen for Mdm2/MdmX interaction inhibitor project, luminescence, single concentration (AID 504668; call rule not given here); details: Brca1/Bard1 bimolecular luciferase complementation counterscreen, at 8 µM, hits give high values
# [8] = Peg3 promoter reporter inhibitors, retest, confirmation, cell-based, HeLa, luciferase reporter, single concentration (AID 602417;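 active = at 20 µM dose, 40% or more inhibition averaged across four replicates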); details: HeLa PEG-Prom luciferase reporter, luminescence, overnight; at 20 µM; hits give high values
# [9] = target: Protein Mdm4 (Homo sapiens) + E3 ubiquitin-protein ligase Mdm2 (Homo sapiens) (UniProt O15151+Q00987); experiment: retested Mdm2-MdmX interaction blockers, confirmation, cell-based, luminescence, single concentration, set 2 (AID 504601;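 active = mean inhibition of the luminescence signal across two replicates at or above 26 percent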); details: SaOS-2 split-luciferase Mdm2/MdmX complementation, at 8 µM, hits give high values
# Protein Mdm4 (Homo sapiens) + E3 ubiquitin-protein ligase Mdm2 (Homo sapiens), sequence (O15151 whole entry, looked up): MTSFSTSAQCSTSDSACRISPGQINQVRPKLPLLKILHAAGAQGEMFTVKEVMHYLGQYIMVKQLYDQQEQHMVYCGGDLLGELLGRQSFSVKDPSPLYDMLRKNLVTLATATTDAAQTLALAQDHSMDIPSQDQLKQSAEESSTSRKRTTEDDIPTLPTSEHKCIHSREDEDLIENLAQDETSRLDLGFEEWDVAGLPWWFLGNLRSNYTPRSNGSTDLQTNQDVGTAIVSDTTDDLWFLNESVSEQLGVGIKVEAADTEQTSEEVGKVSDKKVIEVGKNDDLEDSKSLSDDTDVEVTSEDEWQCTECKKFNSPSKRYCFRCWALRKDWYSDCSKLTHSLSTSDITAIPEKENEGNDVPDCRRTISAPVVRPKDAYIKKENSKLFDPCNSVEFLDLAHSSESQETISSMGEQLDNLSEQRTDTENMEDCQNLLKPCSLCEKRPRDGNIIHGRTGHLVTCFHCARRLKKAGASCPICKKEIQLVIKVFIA
# Protein Mdm4 (Homo sapiens) + E3 ubiquitin-protein ligase Mdm2 (Homo sapiens), sequence (Q00987 whole entry, looked up): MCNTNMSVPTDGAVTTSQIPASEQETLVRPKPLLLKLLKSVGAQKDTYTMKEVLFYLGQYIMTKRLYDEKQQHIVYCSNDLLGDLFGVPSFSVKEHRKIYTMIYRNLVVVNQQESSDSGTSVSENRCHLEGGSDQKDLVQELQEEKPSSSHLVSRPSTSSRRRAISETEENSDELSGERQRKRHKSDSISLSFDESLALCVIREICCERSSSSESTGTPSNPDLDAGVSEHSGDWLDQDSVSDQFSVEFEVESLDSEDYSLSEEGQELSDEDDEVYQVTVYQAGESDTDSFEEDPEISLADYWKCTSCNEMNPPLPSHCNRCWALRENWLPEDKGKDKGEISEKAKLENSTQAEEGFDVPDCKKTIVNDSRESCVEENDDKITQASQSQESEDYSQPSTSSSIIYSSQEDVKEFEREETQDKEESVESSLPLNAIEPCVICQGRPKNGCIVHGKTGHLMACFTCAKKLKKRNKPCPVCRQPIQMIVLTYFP
# [10] = HIF-2a reporter inhibitor retest, confirmation, luminescence, 786-0 RCC cells (AID 651580;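 active = mean inhibition across four replicates of at least 40 percent at the single tested concentration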); details: HIF-2a luciferase reporter luminescence, overnight, at 18.8 µM, hits give high values
# [11] = HIF-1a luciferase reporter signal reduction – MiaPaCa-2 cells, single concentration, counter-screen for HIF-2a inhibitor project, confirmation (AID 651589;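 active = mean inhibition of the reporter signal across four replicates at the single tested dose of 50% or more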); details: MiaPaCa-2 HIF-1a luciferase reporter, desferoxamine, overnight; at 18.8 µM; hits give high values
# [12] = Apaf-1 inhibitors, single-dose retest, confirmation, biochemical, fluorescence, DEVD-Rh110, 20 µM (AID 504614;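 active = mean inhibition of at least 40% at 20 µM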;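 also: plate controls were DMSO wells for no effect and DEVD-CHO caspase inhibitor control wells for full effect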); details: reconstituted apoptosome, caspase-3 DEVD-Rh110 fluorescence; at 20 µM; hits give high values
# [13] = Rh110 fluorescence interference by putative Apaf-1 inhibitors, confirmation, artefact control for Apaf-1 inhibitor project, biochemical, 20 µM (AID 504615;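 active = signal rise of 40% or more at 20 µM, treated as a fluorescence artifact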); details: quenched caspase reaction, at 20 µM, hits give high values
smiles,measurement,setting,value
Fc1ccccc1/C=N/Nc1cc(N2CCCCC2)ncn1,inhibition,[1],-109%
same,inhibition,[2],17.6%
same,inhibition,[3],16.9%
same,inhibition,[4],16.6%
same,inhibition,Caspase-3 (Homo sapiens),25.2%
same,inhibition,[5],6.6%
COc1cc(/C=N/O)ccc1OCc1ccc([N+](=O)[O-])cc1,inhibition,[1],-119%
CC(=O)Nc1cccc(-c2csc(Nc3cccc(C)n3)n2)c1,inhibition,[1],-67.1%
same,inhibition,[2],6.1%
same,inhibition,[3],93.9% (active)
same,inhibition,[4],102% (active)
same,inhibition,Caspase-3 (Homo sapiens),75.7% (active)
same,inhibition,[5],94.2% (active)
C[C@@H]1C[C@@H]2O[C@H]2/C=C\C=C\C(=O)Cc2c(Cl)c(O)cc(O)c2C(=O)O1,inhibition,[1],96.4% (active)
same,activation,[6],134% (active)
same,inhibition,[7],33.8% (active)
COc1ccc(N=C(C)c2sc3ccccc3c2O)cc1,inhibition,[1],-7.85%
same,inhibition,[2],16.5%
same,inhibition,[3],19.5%
same,inhibition,[4],14.7%
same,inhibition,Caspase-3 (Homo sapiens),9.6%
same,inhibition,[5],-5.1%
COc1cc(NS(=O)(=O)c2ccc3ccccc3c2)c2ncccc2c1,inhibition,[1],2.5%
same,activation,[6],689% (active)
same,inhibition,[8],43% (active)
O=C(Nc1ccc2sc3ccccc3c(=O)c2c1)c1ccccc1Cl,inhibition,[1],-104%
same,inhibition,[2],6.3%
same,inhibition,[3],0%
same,inhibition,[4],13.5%
same,inhibition,Caspase-3 (Homo sapiens),24.3%
same,inhibition,[5],4.3%
O=[N+]([O-])c1ccccc1S(=O)(=O)Nc1cccc2cccnc12,inhibition,[1],33.1%
same,activation,[6],656% (active)
same,inhibition,[9],102% (active)
O=C(CSC(=S)N1CCCCC1)c1c(F)cccc1F,inhibition,[1],-113%
CCCc1cc(C(=O)Nc2ccc(Cl)cn2)cs1,inhibition,[1],-104%
same,inhibition,[2],73.5% (active)
same,inhibition,[3],79.2% (active)
same,inhibition,[4],92.2% (active)
same,inhibition,Caspase-3 (Homo sapiens),66.8% (active)
same,inhibition,[5],59.1% (active)
Cc1c(C(=O)Nc2ccccn2)oc2ccc(Br)cc12,inhibition,[1],-77.2%
same,inhibition,[2],14.3%
same,inhibition,[3],18.5%
same,inhibition,[4],27.6%
same,inhibition,Caspase-3 (Homo sapiens),22.7%
same,inhibition,[5],17.1%
CCOc1cccc(/C=C/c2ccc3ccccc3n2)c1OC(C)=O,inhibition,[1],-131%
O=C(Nc1ccc2c(c1)OCCO2)C1CCCN(c2ncccn2)C1 (stereo not given),inhibition,[1],-110%
COc1cc(C(=O)NN(CCC#N)C2=NS(=O)(=O)c3ccccc32)cc(OC)c1OC,inhibition,[1],-119%
O=C(Nc1ccccc1)Nc1nc2ccccc2s1,inhibition,[1],-117%
same,inhibition,[2],17.8%
same,inhibition,[3],29%
same,inhibition,[4],25.6%
same,inhibition,Caspase-3 (Homo sapiens),44.9%
same,inhibition,[5],22.6%
Cc1ccc2nc(-c3ccncc3)cc(C(=O)Nc3ccc(OC(F)F)cc3)c2c1,inhibition,[1],28.2%
Cc1ccc(N/C=C/C(=O)c2ccccc2)cc1C,inhibition,[1],3.3%
same,inhibition,[2],34.5%
same,inhibition,[3],73.8% (active)
same,inhibition,[4],91.5% (active)
same,inhibition,Caspase-3 (Homo sapiens),78.6% (active)
same,inhibition,[5],13.8%
CCc1ccc2oc(-c3ccc(N)cc3)nc2c1,inhibition,[1],-126%
same,inhibition,[2],94.5% (active)
same,inhibition,[3],94.8% (active)
same,inhibition,[4],100% (active)
same,inhibition,Caspase-3 (Homo sapiens),84.1% (active)
same,inhibition,[5],94.5% (active)
CCn1c(/C=C/c2ccc([N+](=O)[O-])o2)nc2ccccc2c1=O,inhibition,[1],23.7%
same,activation,[6],14.3%
same,inhibition,[10],-36.9%
same,inhibition,[11],105% (active)
O=C(c1cnn(-c2ccc(Cl)cc2)c1)c1ccccc1O,inhibition,[1],-109%
same,inhibition,[2],11.7%
same,inhibition,[3],95.3% (active)
same,inhibition,[4],78.6% (active)
same,inhibition,Caspase-3 (Homo sapiens),73.5% (active)
same,inhibition,[5],56.5% (active)
Cc1nc(NC(=O)c2ccc3c(c2)OCCO3)ccc1Br,inhibition,[1],-134%
same,inhibition,[2],82.6% (active)
same,inhibition,[3],80.5% (active)
same,inhibition,[4],96.2% (active)
same,inhibition,Caspase-3 (Homo sapiens),74% (active)
same,inhibition,[5],64.5% (active)
O=C(Nc1ccc2c(c1)CCC2)c1ccc(Br)s1,inhibition,[1],-177%
same,inhibition,[2],44.7%
same,inhibition,[3],70.8% (active)
same,inhibition,[4],73.3% (active)
same,inhibition,Caspase-3 (Homo sapiens),47%
same,inhibition,[5],24.2%
Cc1noc(C)c1/C=N/Nc1ccc2ccccc2n1,inhibition,[1],-102%
same,inhibition,[2],-12.5%
same,inhibition,[3],-9%
same,inhibition,[4],6.7%
same,inhibition,Caspase-3 (Homo sapiens),6.2%
same,inhibition,[5],-1.9%
N#Cc1ccc(C2N=C(c3ccccc3)NO2)cc1 (stereo not given),inhibition,[1],-93.9%
same,inhibition,[2],24.2%
same,inhibition,[3],9.2%
same,inhibition,[4],22.5%
same,inhibition,Caspase-3 (Homo sapiens),13.1%
same,inhibition,[5],2.1%
COc1ccc(Nc2cc(C)nc(-n3nc(C)cc3C)n2)cc1,inhibition,[1],64.7% (active)
same,activation,[6],2.6%
CCC(=O)Nc1ccc2nn(-c3ccc(F)cc3)nc2c1,inhibition,[1],-119%
same,inhibition,[2],18.1%
same,inhibition,[3],38.2%
same,inhibition,[4],46.4%
same,inhibition,Caspase-3 (Homo sapiens),32.5%
same,inhibition,[5],3.4%
O=C(COC(=O)c1ccc(F)cc1)NCC1COc2ccccc2O1 (stereo not given),inhibition,[1],12.1%
CC(C)Sc1ncnc2c1cnn2-c1ccccc1,inhibition,[1],-138%
C/C(=N\NC(=O)c1ccccc1F)c1ccccn1,inhibition,[1],4.3%
Cc1ccc(O)c(NC(=O)c2cc(-c3ccco3)on2)c1,inhibition,[1],52.2% (active)
same,inhibition,[2],30.6%
same,inhibition,[3],36.5%
same,inhibition,[4],81.1% (active)
same,inhibition,Caspase-3 (Homo sapiens),44.4%
same,inhibition,[5],14.4%
CCCOc1ccc(C(=O)NCCc2ccccc2)cc1,inhibition,[1],-82%
same,inhibition,[2],13.2%
same,inhibition,[3],62% (active)
same,inhibition,[4],88.3% (active)
same,inhibition,Caspase-3 (Homo sapiens),78% (active)
same,inhibition,[5],-5.4%
NC(N)=N/N=C/c1ccc(OCc2ccc(Cl)cc2Cl)cc1,inhibition,[12],35.8%
same,activation (fluorescence interference),[13],-0.23%
CCOc1[nH]n(-c2ccc(Cl)cc2)c(=O)c1C=Nc1ccc(O)cc1,inhibition,[12],14.8%
same,activation (fluorescence interference),[13],5.36%
